# According to the supplement of paper PMC6555819:
# What was measured:
# Assay in all cases: PBM binding z-score (relative to random genomic background probes); higher = stronger binding; sequences stand for … in GC…GCGATTGACAGCGTAGAATGAAGG
# [1] = test system: FXR:RXRa (NR concentration 270 nM, RXRa partner concentration 90 nM)
# Method in brief: (§1)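 Binding z-scores take random background probes as their reference. They come from custom Agilent 4×180K protein-binding microarrays incubated 1 h with ligand-free nuclear receptor dimers, with antibodies against each partner (one per run) detecting binding. Scanned fluorescence was regression-normalized.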
# [2] = test system: LXRa:RXRa (NR concentration 270 nM, RXRa partner concentration 90 nM)
# Method in brief: as §1
# [3] = test system: LXRa homodimer (NR concentration 270 nM)
# Method in brief: as §1
# [4] = test system: LXRb:RXRa (NR concentration 270 nM, RXRa partner concentration 90 nM)
# Method in brief: as §1
# [5] = test system: LXRb homodimer (NR concentration 270 nM)
# Method in brief: as §1
# [6] = test system: PPARa:RXRa (NR concentration 270 nM, RXRa partner concentration 90 nM)
# Method in brief: as §1
# [7] = test system: PPARg:RXRa (NR concentration 180 nM, RXRa partner concentration 90 nM)
# Method in brief: as §1
# [8] = test system: PPARg:RXRa 270nM:90nM, anti-RXR (NR concentration 270 nM, RXRa partner concentration 90 nM)
# Method in brief: as §1
# [9] = test system: PPARg:RXRa 30nM:10nM, anti-RXR (NR concentration 30 nM, RXRa partner concentration 10 nM)
# Method in brief: as §1
# [10] = test system: PPARg:RXRa 90nM:30nM, anti-RXR (NR concentration 90 nM, RXRa partner concentration 30 nM)
# Method in brief: as §1
# [11] = test system: PPARg:RXRa DBDmut IVT, anti-RXR (DBD mutation: RXRa K156A/R161A, NR concentration 270 nM, RXRa partner concentration 90 nM)
# Method in brief: as §1
# [12] = test system: PPARg:RXRa IVT, anti-PPARg (NR concentration 270 nM, RXRa partner concentration 90 nM)
# Method in brief: as §1
# [13] = test system: PPARg DBDmut:RXRa IVT, anti-PPARg (DBD mutation: PPARg1 K132A/R137A, NR concentration 270 nM, RXRa partner concentration 90 nM)
# Method in brief: as §1
# [14] = test system: PPARg DBDmut IVT, anti-PPARg (DBD mutation: PPARg1 K132A/R137A, NR concentration 270 nM)
# Method in brief: as §1
# [15] = test system: PPARg homodimer (NR concentration 180 nM)
# Method in brief: as §1
# [16] = test system: PXR:RXRa (NR concentration 270 nM, RXRa partner concentration 90 nM)
# Method in brief: as §1
# [17] = test system: PXR homodimer (NR concentration 270 nM)
# Method in brief: as §1
# [18] = test system: RARa:RXR (NR concentration 270 nM, RXRa partner concentration 90 nM)
# Method in brief: as §1
# [19] = test system: RARa homodimer (NR concentration 270 nM)
# Method in brief: as §1
# [20] = test system: RARb:RXRa (NR concentration 270 nM, RXRa partner concentration 90 nM)
# Method in brief: as §1
Sequence,PBM binding z-score [1],PBM binding z-score [2],PBM binding z-score [3],PBM binding z-score [4],PBM binding z-score [5],PBM binding z-score [6],PBM binding z-score [7],PBM binding z-score [8],PBM binding z-score [9],PBM binding z-score [10],PBM binding z-score [11],PBM binding z-score [12],PBM binding z-score [13],PBM binding z-score [14],PBM binding z-score [15],PBM binding z-score [16],PBM binding z-score [17],PBM binding z-score [18],PBM binding z-score [19],PBM binding z-score [20]
CGTCCAAGGTCAGCAGGACAGTGAAAGCGACGTG,5.11,3,-0.143,2.24,-0.588,4.36,2.83,3.16,0.274,2.07,2.27,2.58,0.502,-0.859,1.75,2.27,0.176,2.92,0.175,5.17
ATATGTAGGGTAGCTGGGGTCATTCAGACTAGGC,3.69,4.07,2.16,4.42,1.68,5.28,5.01,4.85,2.14,3.95,5.27,5.46,1.65,3.4,2.54,6.03,3.77,5.97,0.388,2.87
GATACAGGGTCAGCTAGAGGCCAGAATATGGAAA,4.72,2.63,-0.176,2.61,-0.466,4.48,3.78,3.14,1.04,2.25,0.991,2.56,-0.253,-0.217,2.63,3.24,0.115,4.04,0.657,4.02
GCTATTAGTTGAAATGGCAACCGAATGATTCTCG,-0.365,-0.424,-0.152,-0.394,-0.166,-0.14,0.344,0.398,0.213,0.114,0.598,-0.104,0.641,0.526,0.501,-0.119,0.359,-0.166,0.404,-0.346
CGTCCAAGGTCAGAGAGGCCAGTGAATGCCGAGT,4.34,2.95,0.144,2.18,-0.662,3.93,2.04,2.45,-0.0839,1.33,2.19,2.04,-0.142,-0.792,1.17,2.83,2.62,2.56,-0.0378,4.62
CCTAGTTGGACAAGGTCACACACGCTATAGGTAC,3.57,3.53,1.48,3.58,0.67,4.1,2.58,2.92,0.968,2.08,0.793,2.52,0.526,0.701,3.15,3.9,1.97,4.4,2.1,3.85
TCTTGTAGATCAAGCAGGGTAAGAAAGCCTGAGT,0.561,-0.0537,-0.634,0.0919,-0.511,0.15,-0.37,1.08,2.34,1.6,1.7,0.481,-0.108,-0.000734,-0.854,0.136,-0.0302,0.246,-0.676,-0.148
CTCGATAGGTCGTGCTCAGGTGAGTATACCAAAC,0.909,0.843,-0.342,0.951,-0.454,1.82,0.11,0.394,-0.186,-0.0239,0.241,0.78,-0.285,0.141,0.257,0.623,-0.52,1.44,-0.705,1.77
CGTCCAAGGTCAGCAGGTCAGTGAGAGCGACGTG,5.85,4.1,0.541,2.94,-0.239,4.74,4.1,4.36,1.29,2.94,2.88,3.81,-0.522,-0.683,3.25,3.75,0.915,4.78,1.19,5.39
TGGCCTAGGTCAGATCGGGCCAGTATACGCTATA,2.31,0.419,-0.777,0.152,-1.29,1.39,0.44,0.442,-0.693,-0.369,-0.485,1.03,-1.16,-1.38,-0.396,0.928,-0.757,0.548,-1.18,2.85
CGTACTGGGCCATCAGGTCATTGATATCAACGTT,1.44,1.12,0.948,1.53,-0.168,2.78,2.86,3.82,1.21,3.32,5.01,4.86,0.473,-0.333,1.12,1.67,0.831,1.88,-0.122,1.93
CGAACTAGGTCAGAACAGGACACTGAAGGATGAT,1.48,1.37,0.372,0.71,-0.177,3.15,5.08,4.56,1.8,3.43,7.14,7.36,1.14,1.38,0.688,0.996,-0.0376,1.24,0.452,2.9
TATACAGGGTCAAAGGCGAGAGTACGAATGTCGA,7.01,6.18,2.21,4.53,2.51,6.19,7.72,6.81,3.94,6.47,2.19,4.69,2.38,1.65,2.22,3.85,0.6,4.91,0.979,4.45
CAAACTGGGTCAAAGGTCAAAGTCGAGCCAACCA,7.83,7.07,4.88,6.89,2.4,7.41,14.1,11.2,13.5,13,8.32,8.37,2.08,2.33,4.84,6.91,2,8.83,2.4,5.44
CTCGAAAGGTTGTGCTCAGGTGAGTATACCAAAC,0.895,0.617,-0.192,0.714,-0.313,1.04,-0.0653,0.312,-0.567,0.171,-0.27,-0.00807,-0.154,-0.108,0.203,0.645,-0.0824,1.38,0.121,1.2
GATACAGGGTCAGCTAGAGGCCGGAGTATGGAAA,4.48,2.56,-0.44,2.17,-0.594,4.57,3.61,3.41,0.716,2.13,1.03,2.37,-0.293,0.124,1.78,2.59,-0.0586,3.41,0.211,4.12
CAAACTAGGTCACAGAGGTCTAAGTCCGTGCGTA,4.42,3.56,0.555,2.13,0.273,5.17,8.49,6.93,5.19,6.98,8.53,8.91,1.68,1.67,0.929,2.54,0.546,2.8,0.421,4.13
ACTAGCGGGCCAAGGGTCACTCAAGATTAGTCCG,1.99,2.61,0.192,2.86,-0.58,4.26,7.39,7.39,6.2,8.29,0.353,3.65,-0.682,-0.893,0.892,3.21,-0.327,4.1,0.108,3.38
